The target in experiment [1] is rat Thyrotropin Releasing Hormone Receptor (TRH), Trhr (gene 25570) (UniProt Q01717). The experiment in a line: NVS_GPCR_rTRH: NovaScreen (NVS) G Protein-Coupled Receptor Assay for rat Thyrotropin Releasing Hormone Receptor (TRH) (AID 2283329; active means hit-call score of the fitted dose curve at least 0.9, where 1 is the maximum;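 further: hit means lower bound tracer signal versus DMSO baseline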). Put shortly: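 Rat forebrain membrane prep, radioligand displacement, filter scintillation readout at 4 h. Single conc 25 uM, duplicate; actives retested as concentration series. DMSO = negative control/baseline.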

For experiment [2], the target named is human Peripheral-type Benzodiazepine Receptor (PBR), TSPO (gene 706) (UniProt P30536). The experiment is described as follows: NVS_MP_hPBR: NovaScreen (NVS) Membrane Protein Assay for human Peripheral-type Benzodiazepine Receptor (PBR) (AID 2283331; active means hit-call score of the fitted dose curve at least 0.9, where 1 is the maximum;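 further: hits reduce radioligand binding relative to DMSO baseline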). Put shortly: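 Scintillation counts of filter-bound radioligand served as read-out after 1 h chemical dosing of human colonic membrane preparations. Activity was scored as signal loss against DMSO; initial duplicates at 25 uM, confirmatory concentration series afterward.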

Experiment [3] can be described thus: BSK_BT_PBMCCytotoxicity: PBMC Cytotoxicity Assessment in the BioMAP Diversity Plus: BT Assay (AID 2284225).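 Further: PBMC viability measured by Alamar Blue dye reduction fluorescence.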 As to conditions: primary human B cells with PBMC. The gist of the method:
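75,000 cells/well; cpd 1 h → SEB + TSST-1 (20 ng/mL final each) → 90 h → Alamar Blue 6 h → fluor. 546/580 nm. DMSO = neg. control/baseline.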

Read-out in experiment [4]: Secreted IgG (sIgG), gene 3500
The experiment in a line: BSK_BT_sIgG: BioMAP Diversity Plus: BT Assay for Secreted IgG (sIgG) Biomarker Activity (AID 2284226). As to conditions: primary human B cells with PBMC. Put shortly:
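B cells co-cultured with PBMC were dosed with chemical and secreted IgG quantified by ELISA at 24 h. Activity was fitted in the positive direction relative to DMSO as negative control and baseline.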

Read-out in experiment [5]: Tumor necrosis factor (Homo sapiens) (UniProt P01375)
The experiment is described as follows: BSK_BT_xTNFa: BioMAP Diversity Plus: BT Assay for Tumor necrosis factor alpha (TNF-alpha) Biomarker Activity (AID 2284230). As to conditions: primary human B cells with PBMC. The gist of the method: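 Compounds were added to a B cell plus PBMC co-culture, and after 24 h secreted TNF-alpha was quantified with Luminex xMAP technology, with responses fitted upward from the DMSO control.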

Read-out in experiment [6]: Vascular cell adhesion molecule 1 (VCAM1), VCAM1 (gene 7412)
The experiment is described as follows: BSK_MyoF_VCAM1: BioMAP Diversity Plus: MyoF Assay for Vascular cell adhesion molecule 1 (VCAM1) Biomarker Activity (AID 2284231). The conditions noted are these: primary human lung fibroblasts. The gist of the method:
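Primary human lung fibroblasts (BioMAP MyoF system) dosed with chemical, VCAM-1 measured by ELISA 24 hours later. Fitted in the positive direction against DMSO; parallel SRB staining assessed cytotoxicity.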

Read-out in experiment [7]: Collagen I, COL1A1 (gene 1277)
The experiment in a line: BSK_MyoF_CollagenI: BioMAP Diversity Plus: MyoF Assay for Collagen I Biomarker Activity (AID 2284238). The conditions noted are these: primary human lung fibroblasts. Put shortly:
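Primary human lung fibroblasts (MyoF system) treated 24 h; Collagen I quantified by ELISA and fitted in positive direction against DMSO. Parallel SRB total-protein staining assessed overt cytotoxicity.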

Read-out in experiment [8]: Actin alpha 1 (ACTA1), ACTA1 (gene 58)
The experiment in a line: BSK_MyoF_ACTA1: BioMAP Diversity Plus: MyoF Assay for Actin alpha 1 (ACTA1) Biomarker Activity (AID 2284244). The conditions noted are these: primary human lung fibroblasts. The gist of the method:
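Human lung fibroblasts (MyoF system) dosed with test chemical for 24 h; α-SMA measured by ELISA. Gain of signal fitted relative to DMSO negative control as baseline.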

Read-out in experiment [9]: Basic fibroblast growth factor (bFGF), FGF2 (gene 2247)
The experiment in a line: BSK_MyoF_bFGF: BioMAP Diversity Plus: MyoF Assay for Basic fibroblast growth factor (bFGF) Biomarker Activity (AID 2284246). As to conditions: primary human lung fibroblasts. Put shortly: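 Human lung fibroblasts were dosed with chemicals and bFGF was quantified by ELISA 24 h later. Activity was fitted in the gain-of-signal direction relative to DMSO as negative control and baseline. Parallel SRB total-protein staining tracked overt cytotoxicity.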

Read-out in experiment [10]: Collagen IV, COL4A1 (gene 1282)
The experiment in a line: BSK_MyoF_CollagenIV: BioMAP Diversity Plus: MyoF Assay for Collagen IV Biomarker Activity (AID 2284247). The conditions noted are these: primary human lung fibroblasts. The gist of the method: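 Primary human lung fibroblasts were exposed to test chemicals and sampled 24 h after dosing. Collagen IV levels were measured by ELISA and fitted in the positive direction against DMSO as negative control and baseline.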

Read-out in experiment [11]: Plasminogen activator inhibitor-1 (PAI1), SERPINE1 (gene 5054)
The experiment is described as follows: BSK_MyoF_PAI1: BioMAP Diversity Plus: MyoF Assay for Plasminogen activator inhibitor-1 (PAI1) Biomarker Activity (AID 2284256).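 On outcome: PAI-1 read 24 h after compound addition.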 The conditions noted are these: primary human lung fibroblasts. The gist of the method:
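Primary human lung fibroblasts treated with chemical for 24 h; PAI-1 levels quantified by ELISA relative to DMSO. Cytotoxicity was assessed in parallel cultures by SRB total-protein staining (0.1% SRB after 10% TCA fixation, 560 nm).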

Read-out in experiment [12]: Interleukin-8 (IL8), CXCL8 (gene 3576)
The experiment in a line: BSK_MyoF_IL8: BioMAP Diversity Plus: MyoF Assay for Interleukin-8 (IL8) Biomarker Activity (AID 2284261). The conditions noted are these: primary human lung fibroblasts. The gist of the method:
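Human lung fibroblast (MyoF system) cultures dosed for 24 h, then IL-8 measured by ELISA. Response taken relative to DMSO; parallel SRB total-protein staining for cytotoxicity.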

Experiment [13] in a line: BSK_MyoF_SRB: Viability Assessment in the BioMAP Diversity Plus: MyoF Assay (AID 2284267).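 Further: total protein by SRB absorbance in parallel cultures as cytotoxicity measure; cells assessed 24 h after compound addition.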 The conditions noted are these: primary human lung fibroblasts. Put shortly: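 Human lung fibroblasts dosed with chemical and assessed 24 h later for overt cytotoxicity in parallel cultures. Total protein quantified by sulforhodamine B staining (0.1% SRB after 10% TCA fixation), read at 560 nm, analysed in positive direction versus DMSO baseline.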

Read-out in experiment [14]: TIMP metallopeptidase inhibitor 1 (TIMP1), TIMP1 (gene 7076)
The experiment in a line: BSK_MyoF_TIMP1: BioMAP Diversity Plus: MyoF Assay for TIMP metallopeptidase inhibitor 1 (TIMP1) Biomarker Activity (AID 2284269). As to conditions: primary human lung fibroblasts. Put shortly:
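Fibroblasts from human lung are dosed with chemical, cultured 24 h, and assayed for TIMP-1 by ELISA. Increases over the DMSO baseline are scored, with SRB total-protein staining run in parallel for cytotoxicity.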

The target of experiment [15] is Glucocorticoid receptor (Homo sapiens) (UniProt P04150). The experiment in a line: ATG_GR_TRANS: Attagene TRANS-FACTORIAL HepG2 Assay for human Glucocorticoid Receptor (GR) (AID 2282978; active means hit-call score of the fitted dose curve at least 0.9, where 1 is the maximum;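 further: activators score as hits since higher reporter transcript over DMSO is fitted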). The conditions noted are these: HepG2 Attagene TRANS GR reporter, mRNA transcription. The gist of the method: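 Transient MRTU transfection of HepG2 (GAL4-UAS reporters, exogenous NR-GAL4 chimeras), 24 h dosing. Readout: reporter transcript via RT-PCR + capillary electrophoresis fluorescence. Positive direction vs DMSO baseline.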

A short description of experiment [16]: CEETOX_H295R_MTT_cell_viability: Viability Assessment in the CeeTox HT-H295R MTT Assay (AID 2283718). The gist of the method: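 MTT reduction (0.5 mg/ml, 4 h at 37 C; absorbance at 570 and 650 nm) gave viability as background-corrected percent change versus controls. H295R cells had 48 h forskolin (10 uM) prestimulation, then 48 h chemical exposure at 0.1% DMSO.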

Experiment [17] has as its target Androgen receptor (Homo sapiens) (UniProt P10275). The experiment in a line: ATG_AR_TRANS: Attagene TRANS-FACTORIAL HepG2 Assay for human Androgen Receptor (AR) (AID 2282973; active means hit-call score of the fitted dose curve at least 0.9, where 1 is the maximum). As to conditions: HepG2 Attagene TRANS-FACTORIAL AR reporter transcription. The gist of the method:
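HepG2 cells transiently transfected with AR-Gal4 chimera and GAL4-UAS reporter units; chemical exposure 24 h. Reporter mRNA quantified by RT-PCR with fluorescent labelling and capillary electrophoresis; gain-of-signal fitted against DMSO.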

Experiment [18] deals with Retinoic acid receptor alpha (Homo sapiens) (UniProt P10276). The experiment is described as follows: ATG_RARa_TRANS: Attagene TRANS-FACTORIAL HepG2 Assay for human Retinoic Acid Receptor alpha (RARa) (AID 2283005; active means hit-call score of the fitted dose curve at least 0.9, where 1 is the maximum). Put shortly: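 Reporter transcripts, measured by RT-PCR with fluorescent labeling and capillary electrophoresis after 24 h dosing, reflect activity of an exogenous human RARa–GAL4 fusion in transiently transfected HepG2. Fitted for increase relative to DMSO.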

The target of experiment [19] is human Retinoic Acid Receptor gamma (RARg), RARG (gene 5916) (UniProt P13631). The experiment in a line: ATG_RARg_TRANS: Attagene TRANS-FACTORIAL HepG2 Assay for human Retinoic Acid Receptor gamma (RARg) (AID 2283009; active means hit-call score of the fitted dose curve at least 0.9, where 1 is the maximum). Put shortly:
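HepG2 cells transiently transfected with multiplexed reporter units expressing chimeric RARg-GAL4 and GAL4-UAS-driven reporters; 24 h compound exposure. Reporter mRNA quantified by RT-PCR with fluorescent labelling and capillary electrophoresis; gain-of-signal fitted relative to DMSO baseline.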

The target of experiment [20] is human Retinoic Acid Receptor beta (RARb), RARB (gene 5915) (UniProt P10826). The experiment in a line: ATG_RARb_TRANS: Attagene TRANS-FACTORIAL HepG2 Assay for human Retinoic Acid Receptor beta (AID 2283004; active means hit-call score of the fitted dose curve at least 0.9, where 1 is the maximum). Put shortly:
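HepG2 cells were transiently transfected with GAL4-UAS reporter units that report activity of exogenous chimeric NR-Gal4 proteins, then exposed to compound for 24 h. Reporter mRNA was quantified by RT-PCR with capillary electrophoresis fluorescence, as gain of signal over DMSO.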

Several values for one entry are separate records, joined by “and”; a condition that tells them apart may be missing. Equal entries are not always repeated. Inconclusive results are not listed. More than one record can exist for a structure, and the calls need not agree. Activity calls are given as the source filed them. How the source made its calls, unless noted: active means hit-call score of the fitted dose curve at least 0.9, where 1 is the maximum; inactive means score below 0.9.

Sequence of human Peripheral-type Benzodiazepine Receptor (PBR), TSPO (gene 706) (P30536 whole entry, looked up): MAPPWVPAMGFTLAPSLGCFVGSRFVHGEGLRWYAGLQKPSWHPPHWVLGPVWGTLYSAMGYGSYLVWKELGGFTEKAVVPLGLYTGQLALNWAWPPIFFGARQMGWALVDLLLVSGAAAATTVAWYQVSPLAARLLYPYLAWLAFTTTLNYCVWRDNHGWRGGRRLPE
Sequence of Tumor necrosis factor (Homo sapiens) (P01375 whole entry, looked up): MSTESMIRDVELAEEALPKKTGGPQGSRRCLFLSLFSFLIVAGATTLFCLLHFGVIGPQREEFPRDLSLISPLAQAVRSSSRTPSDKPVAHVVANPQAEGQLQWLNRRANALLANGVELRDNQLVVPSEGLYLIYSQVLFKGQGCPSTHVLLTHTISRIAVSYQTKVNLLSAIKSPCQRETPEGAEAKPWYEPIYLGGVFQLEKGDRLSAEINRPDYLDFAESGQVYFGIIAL
Sequence of Androgen receptor (Homo sapiens) (P10275 whole entry, looked up, the tested form may be a part): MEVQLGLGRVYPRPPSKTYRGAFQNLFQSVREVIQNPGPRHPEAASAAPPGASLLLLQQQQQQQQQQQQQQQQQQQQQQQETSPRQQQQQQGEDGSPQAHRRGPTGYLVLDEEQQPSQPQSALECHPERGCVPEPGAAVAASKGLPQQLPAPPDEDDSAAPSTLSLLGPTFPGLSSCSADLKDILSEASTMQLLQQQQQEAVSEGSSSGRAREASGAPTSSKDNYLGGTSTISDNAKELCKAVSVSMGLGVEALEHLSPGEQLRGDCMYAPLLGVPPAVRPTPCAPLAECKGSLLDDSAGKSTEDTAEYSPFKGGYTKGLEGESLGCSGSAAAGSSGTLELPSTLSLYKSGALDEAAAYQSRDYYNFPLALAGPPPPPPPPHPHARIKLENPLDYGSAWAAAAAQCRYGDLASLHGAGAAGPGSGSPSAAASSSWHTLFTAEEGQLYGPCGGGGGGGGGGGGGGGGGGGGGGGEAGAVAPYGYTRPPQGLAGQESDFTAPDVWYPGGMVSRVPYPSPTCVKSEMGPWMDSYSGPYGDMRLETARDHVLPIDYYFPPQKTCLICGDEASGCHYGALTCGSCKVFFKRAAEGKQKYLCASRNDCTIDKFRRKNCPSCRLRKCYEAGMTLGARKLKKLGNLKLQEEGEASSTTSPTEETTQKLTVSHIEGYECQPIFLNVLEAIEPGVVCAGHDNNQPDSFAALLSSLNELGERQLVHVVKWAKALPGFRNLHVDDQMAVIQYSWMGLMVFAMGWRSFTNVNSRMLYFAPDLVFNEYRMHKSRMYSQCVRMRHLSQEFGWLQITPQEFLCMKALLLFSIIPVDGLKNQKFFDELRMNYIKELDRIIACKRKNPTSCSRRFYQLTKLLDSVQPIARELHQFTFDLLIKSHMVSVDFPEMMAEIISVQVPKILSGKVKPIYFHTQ
Sequence of Glucocorticoid receptor (Homo sapiens) (P04150 whole entry, looked up, the tested form may be a part): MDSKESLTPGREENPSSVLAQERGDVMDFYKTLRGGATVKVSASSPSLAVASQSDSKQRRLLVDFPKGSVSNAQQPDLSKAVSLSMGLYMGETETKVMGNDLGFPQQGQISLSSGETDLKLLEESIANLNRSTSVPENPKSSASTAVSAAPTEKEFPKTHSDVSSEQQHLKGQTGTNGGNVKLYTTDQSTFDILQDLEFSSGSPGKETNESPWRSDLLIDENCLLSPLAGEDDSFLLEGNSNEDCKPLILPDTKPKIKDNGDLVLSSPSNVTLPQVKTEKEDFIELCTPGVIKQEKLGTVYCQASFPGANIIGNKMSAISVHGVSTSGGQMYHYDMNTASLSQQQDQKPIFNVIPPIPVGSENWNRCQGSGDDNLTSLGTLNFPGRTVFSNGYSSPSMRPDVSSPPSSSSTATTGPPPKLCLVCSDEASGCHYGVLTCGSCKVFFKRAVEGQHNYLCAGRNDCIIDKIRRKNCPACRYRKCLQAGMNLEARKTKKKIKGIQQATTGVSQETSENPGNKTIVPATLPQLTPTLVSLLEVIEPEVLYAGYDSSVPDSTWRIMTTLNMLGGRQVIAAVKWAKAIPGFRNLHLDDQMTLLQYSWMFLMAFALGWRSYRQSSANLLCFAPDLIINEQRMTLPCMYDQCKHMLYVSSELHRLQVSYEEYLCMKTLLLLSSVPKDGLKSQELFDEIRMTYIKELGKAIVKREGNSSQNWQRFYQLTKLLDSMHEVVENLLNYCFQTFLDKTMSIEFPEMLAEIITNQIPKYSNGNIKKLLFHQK
Sequence of rat Thyrotropin Releasing Hormone Receptor (TRH), Trhr (gene 25570) (Q01717 whole entry, looked up): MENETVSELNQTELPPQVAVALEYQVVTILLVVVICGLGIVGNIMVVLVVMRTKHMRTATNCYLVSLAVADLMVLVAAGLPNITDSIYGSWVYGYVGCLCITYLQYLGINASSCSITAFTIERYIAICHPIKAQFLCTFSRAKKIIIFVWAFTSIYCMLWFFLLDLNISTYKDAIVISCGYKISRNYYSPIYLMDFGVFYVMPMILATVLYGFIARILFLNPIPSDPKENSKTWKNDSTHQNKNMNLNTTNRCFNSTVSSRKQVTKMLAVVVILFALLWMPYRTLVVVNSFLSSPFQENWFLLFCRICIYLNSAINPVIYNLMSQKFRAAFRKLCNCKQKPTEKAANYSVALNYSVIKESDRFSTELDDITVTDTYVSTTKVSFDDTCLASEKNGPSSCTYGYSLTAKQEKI
Sequence of human Retinoic Acid Receptor gamma (RARg), RARG (gene 5916) (P13631 whole entry, looked up, the tested form may be a part): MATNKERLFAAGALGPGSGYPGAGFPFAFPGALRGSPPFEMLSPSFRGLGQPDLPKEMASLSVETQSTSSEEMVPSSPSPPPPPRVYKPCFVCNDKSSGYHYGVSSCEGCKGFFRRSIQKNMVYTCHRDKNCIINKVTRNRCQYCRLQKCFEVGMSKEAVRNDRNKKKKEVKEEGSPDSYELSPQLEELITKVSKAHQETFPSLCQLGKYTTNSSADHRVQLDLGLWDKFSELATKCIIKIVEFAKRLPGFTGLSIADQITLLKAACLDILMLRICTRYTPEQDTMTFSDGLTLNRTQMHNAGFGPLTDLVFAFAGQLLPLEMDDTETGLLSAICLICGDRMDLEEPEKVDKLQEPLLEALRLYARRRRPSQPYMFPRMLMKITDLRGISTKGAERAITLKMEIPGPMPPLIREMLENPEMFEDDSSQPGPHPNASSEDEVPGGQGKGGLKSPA
Sequence of human Retinoic Acid Receptor beta (RARb), RARB (gene 5915) (P10826 whole entry, looked up, the tested form may be a part): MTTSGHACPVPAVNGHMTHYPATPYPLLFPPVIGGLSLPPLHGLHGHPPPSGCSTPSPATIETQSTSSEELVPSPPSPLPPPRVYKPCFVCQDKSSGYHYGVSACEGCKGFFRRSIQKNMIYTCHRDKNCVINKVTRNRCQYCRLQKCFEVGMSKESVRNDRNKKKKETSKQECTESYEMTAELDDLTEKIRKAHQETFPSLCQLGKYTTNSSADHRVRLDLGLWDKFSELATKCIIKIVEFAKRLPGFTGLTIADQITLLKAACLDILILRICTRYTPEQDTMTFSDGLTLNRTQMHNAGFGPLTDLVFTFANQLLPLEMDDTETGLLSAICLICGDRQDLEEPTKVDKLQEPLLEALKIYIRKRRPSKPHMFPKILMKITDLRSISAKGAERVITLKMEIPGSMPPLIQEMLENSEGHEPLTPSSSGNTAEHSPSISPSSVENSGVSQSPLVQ
Sequence of Retinoic acid receptor alpha (Homo sapiens) (P10276 whole entry, looked up, the tested form may be a part): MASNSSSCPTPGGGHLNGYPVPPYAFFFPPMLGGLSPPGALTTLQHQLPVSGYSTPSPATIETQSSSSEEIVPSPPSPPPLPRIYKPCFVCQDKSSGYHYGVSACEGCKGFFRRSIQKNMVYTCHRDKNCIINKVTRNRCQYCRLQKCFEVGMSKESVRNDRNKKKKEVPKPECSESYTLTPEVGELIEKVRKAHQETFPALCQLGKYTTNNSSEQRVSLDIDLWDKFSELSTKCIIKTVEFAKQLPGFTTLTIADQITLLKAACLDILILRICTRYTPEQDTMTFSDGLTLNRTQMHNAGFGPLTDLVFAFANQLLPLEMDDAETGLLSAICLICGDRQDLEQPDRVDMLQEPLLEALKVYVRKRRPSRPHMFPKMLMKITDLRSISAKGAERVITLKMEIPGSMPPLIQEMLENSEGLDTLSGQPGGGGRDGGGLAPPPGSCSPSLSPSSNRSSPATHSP

In the case of `CNC(=N[N+](=O)[O-])NCC1CCOC1` (stereo not drawn), the molecule was called inactive in experiment [1].

In the case of `CCc1cc(C)cc(CC)c1-c1c(OC(=O)C(C)(C)C)n2n(c1=O)CCOCC2`, the molecule was called inactive in [2], in [3], in [4], in experiment [5], in experiment [6] and in [7]. Moreover, the result in experiment [9], in experiment [10], in experiment [11], in [12], in experiment [13] and in [14] was inactive. Further, the AC50 in experiment [8] is 20 µM (active).

On to `C=CCO`, for which, in [15], the molecule was called inactive.

For the molecule `c1ccc(Nc2ccc3ccccc3c2)cc1`, the call in [15], in experiment [16], in experiment [3], in [10] and in experiment [12] was inactive. Further, the AC50 was 31.5 µM (active) in experiment [4]; 20 µM (active) in [5]; 31.2 µM (active) in experiment [6]; 31 µM (active) in experiment [7]; 29 µM (active) in experiment [8]; 31 µM (active) in experiment [9]. Also, the concentration at half-maximal activity (AC50) in [11] was 31.6 µM (active); in experiment [13], 35.5 µM (active); in experiment [14], 34.4 µM (active).

In the case of `CCCCCCCCCCCC#N`, the result in experiment [3], in experiment [4], in experiment [5], in experiment [10] and in [12] was inactive. In addition, the AC50 in experiment [6] was 30.7 µM (active); in experiment [7], 20.6 µM (active); in experiment [8] it was 26.5 µM (active); in experiment [9] it was 32.9 µM (active); in experiment [13], 30.5 µM (active); in [14], 31.4 µM (active).

`O=S(=O)(O)OOS(=O)(=O)O`: the outcome in experiment [1] was inactive.

In the case of `CC(C)C(=O)Cl`, in experiment [17], the outcome was inactive.

As to `CCOP(=O)(OCC)Oc1ccc([N+](=O)[O-])cc1`, the outcome in [2] and in [16] was inactive.

As to `CN(C)CCC#N`, the molecule was classed as inactive in experiment [18] and in experiment [19].

On to `COC(=O)c1ccccc1S(=O)(=O)NC(=O)Nc1nc(C)cc(C)n1`, for which the molecule was called inactive in experiment [20] and in [19].

On to `CNC(=O)Oc1cc(C)c(SC)c(C)c1`, for which the call in experiment [17], in [16], in experiment [6], in [7], in experiment [8] and in [9] was inactive. The result in [10], in experiment [11], in experiment [12], in [13] and in experiment [14] was inactive. Besides, the AC50 in experiment [3] was 15.6 µM (active); in experiment [4], 10.6 µM (active); in [5], 29.7 µM (active).

As to `CC1(C)[C@H](C(=O)O[C@H](C#N)c2cccc(Oc3ccccc3)c2)[C@@H]1C=C(Br)Br`, the call in [17], in experiment [2], in experiment [3], in [5], in experiment [6] and in experiment [7] was inactive. For the same molecule, the result in experiment [8], in experiment [9], in [10], in experiment [11], in experiment [12] and in experiment [13] was inactive. Further, the outcome in experiment [14] was inactive. For the same molecule, the AC50 in experiment [2] is 10.1 µM (active); in experiment [4], 23.2 µM (active) and 29.8 µM (active).

As to `CCC(C)c1cc(C(C)(C)C)cc(-n2nc3ccccc3n2)c1O` (stereo not drawn), the molecule was classed as inactive in experiment [17].

The values are drawn from PubChem BioAssay (EPA / NIEHS).
